# A selection: hits, their analogues and other compounds. The true share with any hit is near 0.5%.
# phage Ecoli inh – growth loss of phage-infected E. coli, primary screen, RecBCD inhibitor project, absorbance, with phage, HTS | inhibition, % at 11.9 µM | 360,000 compounds, 0.26% hits | AID 651602, 2012; in the data active = inhibition above about 11%
# E coli growth-1 – E. coli growth inhibition, primary screen, OD600; Escherichia coli growth, 23 h; active compounds read low; OD600 absorbance (concentration not given with the values); 330,000 compounds, 0.21% hits;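 active = OD600 absorbance below the run mean of sample wells minus 3.6 SD, in any replicate, cut at about 0.56 in these data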
# E coli growth-2 – E. coli V3065 growth inhibition, primary screen, counter-screen for AddAB inhibitor project, absorbance, OD600. 18 h. inhibition, % at 11.9 µM. 330,000 compounds, 0.27% hits;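 active = inhibition above the campaign's mean inhibition across all tested compounds plus 3 SD, cut at about 9.9% in these data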;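 also: uninfected addAB+ strain grown without phage in ampicillin broth; 0% = DMSO wells and 100% = ciprofloxacin 0.95 µg/ml wells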
# Tat export inh – E. coli Tat export inhibitors, primary screen, MC4100, TorA-mCherry reporter, fluorescence, single point; AID 488895, 2010; inhibition, % at 10 µM; 340,000 compounds, 0.036% hits;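 active = mean replicate inhibition at least 50% and at least half of replicates individually reaching 50%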;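 also: exported cargo escapes ClpAP degradation while cytoplasmic cargo is degraded and loses fluorescence; 0% = median of neutral control wells and 100% = median of NaSCN control wells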
# AddAB inh – growth inhibition of E. coli expressing H. pylori AddAB, primary screen, AddAB inhibitor project, absorbance; inhibition, % at 11.9 µM; 330,000 compounds, 0.29% hits; in the data active = inhibition above about 12%;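 also: 0% = vehicle wells of infected cells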
# AddAB conf – growth loss of phage-infected E. coli expressing H. pylori AddAB, confirmation, AddAB inhibitor project, absorbance, E. coli V3065, T4 phage, triplicate; shares compounds with AddAB inh; OD; T4 phage with gene 2 nonsense mutations; inhibition, % at 11.9 µM; 880 compounds, 64% hits;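 active = mean inhibition above a set limit taken from the earlier primary screen, cut at about 13% in these data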;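 also: higher means less bacterial growth since AddAB block lets phage replicate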
# RecBCD counter – growth loss of RecBCD+ E. coli with mutant T4 phage, counter-screen for AddAB inhibitor project, absorbance, V66 E. coli. OD growth. AID 488955, 2010. 880 compounds, 73% hits. inhibition, % at 11.9 µM. shares compounds with AddAB inh;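 active = mean inhibition above the mean of solvent-only control wells plus 3 SD, cut at about 4% in these data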;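 also: optical density read after an 18 h incubation at 37 °C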
# bact viab count – bacterial viability inhibition counter-screen, confirmation, counter-screen for AddAB inhibitor project, absorbance; shares compounds with AddAB inh; absorbance (AddAB counterscreen); inhibition, % at 11.9 µM; 880 compounds, 35% hits; in the data active = inhibition above about 25%
# Active calls of the source: *; · = no result given.
SMILES,phage Ecoli inh,E coli growth-1,E coli growth-2,Tat export inh,AddAB inh,AddAB conf,RecBCD counter,bact viab count
COc1ccccc1C(=O)N/C(=C\c1ccccc1)C(=O)NC(C)C(=O)O (stereo not drawn),1,·,72*,-1,97*,1,-1,-4
Cc1ccnc2c1ccc1c(C)ccnc12,·,0.28*,37*,8,39*,70*,25*,20
O=C(NC(=S)NNC(=O)c1ccccc1O)c1cccs1,9,0.54,6,3,13*,22*,20*,13
Cn1cnc([N+](=O)[O-])c1Sc1ncnc2nc[nH]c12,2,0.7,1,-2,2,·,·,·
CC1=NN(C(=O)c2ccc(Cn3cc(Br)c([N+](=O)[O-])n3)o2)C(O)(C(F)(F)F)C1 (stereo not drawn),9,0.67,8,-3,18*,8,3,5
CC#CCN1c2ccccc2[C@]23C[C@@H](C(=O)OC)N(C(C)=O)C2=NC(C(=O)OC)=C(C(=O)OC)[C@H]13,1,·,1,-2,2,·,·,·
CCCCOCC(O)CCc1n[nH]c(=S)n1-c1ccccc1 (stereo not drawn),3,0.64,27*,0,84*,2,1,-1
COc1cccc(C=NNC(=O)C(=O)NN=Cc2cccc(OC)c2O)c1O,·,0.71,·,·,·,·,·,·
COCCn1c(SCC(=O)NCc2ccc3c(c2)OCO3)nnc1C(C)C,1,0.66,-2,-6,2,·,·,·
COc1ccc(C)cc1S(=O)(=O)N(CC(=O)N1CCCC1)c1ccc(C)cc1,0,0.68,1,1,2,·,·,·
CC(=NNC(=O)C(O)(c1ccccc1)c1ccccc1)c1ccc([N+](=O)[O-])o1,·,0.71,·,·,·,·,·,·
COc1ccccc1/C=C1\SC(=S)N(CCC(=O)NNC(=O)c2ccccc2O)C1=O,·,0.75,18*,0,20*,15*,19*,14
CCn1cc(C(=O)NCCC(C)C)c(=O)c2cc(F)c(N3CCN(C(=O)c4ccco4)CC3)cc21,3,0.15*,16*,3,26*,99*,2,36*
COc1ccc(-c2nnc(NC(=O)c3ccc4c(c3)OCCO4)o2)cc1,-1,0.7,-4,-8,1,·,·,·
Cc1[nH]c2ccccc2c1CN1CCc2ccccc2C1,1,0.65,-3,-1,-1,·,·,·
COc1cc(C(=O)NCCCC2CCCC2)ccc1OC1CCN(C(C)=O)CC1,0,0.66,·,0,·,·,·,·
NNC(=O)c1cccc(Cn2cc(Br)c([N+](=O)[O-])n2)c1,9,0.64,24*,-3,27*,97*,12*,67*
Cc1ccc(N2CC(NS(=O)(=O)c3cccs3)CC2=O)cc1 (stereo not drawn),4,0.63,98*,-1,98*,0,2,3
Cc1ccc(S(=O)(=O)CCC(=O)NNC(=O)CN(C)S(=O)(=O)c2ccc(C)cc2)cc1,3,0.66,-1,3,0,·,·,·
Cc1cc(NC(=O)c2cc(C)on2)no1,1,0.72,0,-15,-1,·,·,·
O=C(Nc1ccc(F)c(Cl)c1)Nc1ccc(Cl)cn1,4,0.72,-1,0,-1,·,·,·
Nc1c(Cl)ncnc1N/N=C/c1cccnc1,3,·,0,6,0,·,·,·
COc1ccc(-c2nnc3ccc(SCC(=O)N4CCCCC4)nn23)cc1OC,2,0.74,48*,2,97*,-2,-2,-4
COC(=O)C1=C(C)N(Cc2ccccc2C(F)(F)F)C(=NCc2cccc(C(F)(F)F)c2)NC1c1ccc(C(F)(F)F)cc1 (stereo not drawn),5,·,·,·,·,·,·,·
CCn1cc(C(=O)O)c(=O)c2cc(F)c(N3CCN(S(=O)(=O)c4ccc(Br)cc4)CC3)cc21,·,·,0,·,8,·,·,·
SMILES,phage Ecoli inh,E coli growth-1,E coli growth-2,Tat export inh,AddAB inh,AddAB conf,RecBCD counter,bact viab count
CSc1nc(N)nc2c1ncn2CC(=O)NCC(c1ccccc1)c1ccccc1,2,0.7,-2,4,1,·,·,·
Cc1noc(NS(=O)(=O)c2ccc(NC(=O)C(C)(C)C)cc2)c1C,5,0.68,1,-5,1,·,·,·
O=C(N/N=C/c1cc([N+](=O)[O-])ccc1O)c1cccc2cc[nH]c12,5,·,10*,-3,14*,3,7.0*,-1
O=C(COC(=O)c1ccccc1NC(=O)c1ccco1)NCC1CCCCC1,0,0.68,98*,-6,97*,-2,2,0
CC(=O)NC(c1ccc(C)cc1)c1cc([N+](=O)[O-])c2cccnc2c1O (stereo not drawn),1,0.68,1,-9,1,·,·,·
N#Cc1c2n(c3c(=O)n(Cc4ccc(Cl)cc4)cnc13)CCCCC2,2,0.71,2,-8,4,·,·,·
O=C(Nc1ccc(Cl)cc1)ON=C1CCCC1,4,0.66,9,-8,23*,-2,1,-2
O=C(N/N=C\c1ccc([N+](=O)[O-])o1)c1cncc(Br)c1,3,·,5,-19,9,·,·,·
O=[N+]([O-])c1ccc(N/N=C/c2cccc(O)c2O)c(S(=O)(=O)N2CCOCC2)c1,1,·,0,-7,2,·,·,·
Cc1cccc(C)c1NC(=O)C1(C)CCC(=O)N1CCCn1ccnc1 (stereo not drawn),0,·,·,·,·,·,·,·
COc1ccc(S(=O)(=O)N2CCOC2CNC(=O)C(=O)NCCc2ccccc2)cc1C (stereo not drawn),4,0.81,15*,-12,43*,0,-1,-2
CC(C)Oc1ccc(C(CC(=O)O)Cc2ccccc2)cc1 (stereo not drawn),0,0.68,-3,2,-3,·,·,·
O=C(Nc1nnc(-c2ccco2)o1)c1cccc(Cl)c1,-4,0.69,0,-6,15*,0,-2,-4
O=C(Nc1ccccc1Cl)c1ccc([N+](=O)[O-])o1,9,0.57,24*,-17,31*,92*,10*,29*
CCCCC(=O)O[C@H]1CC[C@H]2[C@@H]3CCc4cc(O)ccc4[C@H]3CC[C@]12C,4,·,-1,3,97*,3,0,-1
CCN(Cc1ccccc1)C(=O)Cn1cc2c(n1)CCCC2,2,0.72,3,-5,12*,1,0,-4
O=C1c2cccc3c([N+](=O)[O-])ccc(c23)C(=O)N1O,44*,·,50*,81*,35*,86*,74*,81*
O=C(NCCCc1ccccc1)c1ccc([N+](=O)[O-])cc1Cl,1,0.67,-1,-15,2,·,·,·
CC1=NN(C(=O)c2ccc(Cn3ccc([N+](=O)[O-])n3)cc2)C(O)(C(F)(F)F)C1 (stereo not drawn),5,0.73,7,5,14*,3,1,-1
O=C(Nc1nnc(-c2ccccn2)o1)c1cccc(Cl)c1,-6,0.57,-7,-6,0,·,·,·
CCn1cc(C(=O)OCC(=O)N(C)Cc2ccccc2)c(=O)c2ccc(C)nc21,2,·,95*,-1,98*,-3,-1,-1

# Bioassay records: PubChem, several laboratories
